# Bioassay records as filed in PubChem.
# PPC-1+TRAIL kill – compounds killing PPC-1 cancer cells with TRAIL present, primary screen, TRAIL potentiator project, ATPLite luminescence, uHTS; PPC-1 cells + TRAIL, ATPLite viability luminescence; cell killing (% activity), % at 4 µM or 5 µM; actives 0.41% (n = 220,000); AID 1443, 2008;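 active = cell killing above 50% in the first pass at 4 µM, then a duplicate retest at 5 µM averaging 50% or more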;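 note: plate controls were cells with TRAIL plus DMSO for no effect and medium-only wells lacking cells for full effect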
# CF NFkB inh – inhibitors of PAF-induced NF-kB signaling, primary screen, cell-based, GFP fluorescence, uHTS; AID 588850, 2011; inhibition, % at 5 µM; KKLEB NF-kB-GFP reporter, GFP fluorescence overnight; actives 0.86% (n = 360,000);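 active = at least 50% inhibition at 5 µM, scaled per plate between neutral and stimulator controls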;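 note: PAF is a Pseudomonas aeruginosa culture filtrate used as stimulus; plate controls were PAF-stimulated DMSO wells for no effect and unstimulated DMSO wells for full effect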
# HIF-2a block – HIF-2a reporter inhibitors, primary screen, luminescence, 786-0 RCC cells | 786-0 RCC cells HIF-2a reporter, luciferase luminescence, overnight | AID 624352, 2012 | actives 0.72% (n = 360,000) | inhibition, % at 18.8 µM;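 active = inhibition of the luminescence signal of 40% or more relative to plate controls, in a single-dose primary screen at 18.75 µM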
# TRAIL sens C8 – viability loss with TRAIL in NB7+C8 cells, primary screen, TRAIL sensitizer project, cell-based, ATPlite luminescence; inhibition (viability loss, TRAIL sensitization), % at 10 µM; actives 1% (n = 360,000);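 active = compounds causing at least 50% loss of cell viability in the single-dose screen, relative to plate controls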
# iPSC survival up – enhancers of single-cell hiPSC survival, primary screen, ATPlite luminescence; 100% = ROCK inhibitor wells, 0% = DMSO; survival enhancement, % at 20 µM; actives 0.044% (n = 360,000); AID 602274, 2012; in the data active = survival enhancement above about 18%;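 note: cells exposed to compounds for 16 hours before the ATP read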
# KKLEB cytotox – cytotoxicity in KKLEB CF airway cells, primary screen, cytotoxicity control for CF NF-kB inhibitor project, cell-based, uHTS, fluorescence assay plates; actives 0.36% (n = 360,000); KKLEB CF airway cells viability, ATPlite luminescence, overnight; stronger effect = lower value; cells stimulated with P. aeruginosa culture filtrate; activity change (cytotoxicity), % at 5 µM; AID 602141, 2011;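 active = corrected activity change at or below -50% at 5 µM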
# Mdm2-MdmX confirm – retested Mdm2-MdmX interaction blockers, confirmation, cell-based, luminescence, single concentration, set 2. actives 99% (n = 740). SaOS-2 split-luciferase Mdm2/MdmX complementation. inhibition, % at 8 µM. shares compounds with HIF-2a block;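 active = mean inhibition of the luminescence signal across two replicates at or above 26 percent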
# Target sequence (O15151 whole entry, looked up): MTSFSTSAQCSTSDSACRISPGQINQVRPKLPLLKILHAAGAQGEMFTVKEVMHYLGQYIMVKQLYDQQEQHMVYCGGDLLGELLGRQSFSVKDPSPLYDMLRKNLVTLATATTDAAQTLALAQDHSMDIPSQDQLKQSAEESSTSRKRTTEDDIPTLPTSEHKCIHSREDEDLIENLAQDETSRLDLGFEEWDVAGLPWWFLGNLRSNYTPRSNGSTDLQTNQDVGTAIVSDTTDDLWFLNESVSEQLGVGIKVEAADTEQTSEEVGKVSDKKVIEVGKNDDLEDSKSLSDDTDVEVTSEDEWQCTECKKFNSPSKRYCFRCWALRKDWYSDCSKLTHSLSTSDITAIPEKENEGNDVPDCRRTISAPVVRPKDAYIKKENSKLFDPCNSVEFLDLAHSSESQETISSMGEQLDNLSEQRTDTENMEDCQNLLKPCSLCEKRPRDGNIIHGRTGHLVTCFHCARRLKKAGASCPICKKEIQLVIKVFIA
# Target sequence (Q00987 whole entry, looked up): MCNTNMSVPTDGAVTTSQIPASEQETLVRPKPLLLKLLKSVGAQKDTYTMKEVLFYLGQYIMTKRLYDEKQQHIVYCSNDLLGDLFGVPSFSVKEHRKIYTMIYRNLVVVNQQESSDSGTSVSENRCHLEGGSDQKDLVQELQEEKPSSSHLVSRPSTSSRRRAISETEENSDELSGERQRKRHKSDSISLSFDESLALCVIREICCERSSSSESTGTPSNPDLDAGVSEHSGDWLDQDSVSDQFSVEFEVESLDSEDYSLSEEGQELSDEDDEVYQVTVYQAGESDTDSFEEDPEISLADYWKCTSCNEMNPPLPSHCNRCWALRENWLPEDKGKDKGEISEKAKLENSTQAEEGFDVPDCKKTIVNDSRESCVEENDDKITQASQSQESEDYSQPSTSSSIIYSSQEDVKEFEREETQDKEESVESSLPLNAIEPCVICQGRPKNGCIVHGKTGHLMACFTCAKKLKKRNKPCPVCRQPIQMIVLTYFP
# HIF-2a inh conf – HIF-2a reporter inhibitor retest, confirmation, luminescence, 786-0 RCC cells; actives 56% (n = 1,800); HIF-2a luciferase reporter luminescence, overnight; AID 651580, 2012; shares compounds with HIF-2a block; inhibition, % at 18.8 µM;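 active = mean inhibition across four replicates of at least 40 percent at the single tested concentration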
# HIF-1a cs – HIF-1a luciferase reporter signal reduction – MiaPaCa-2 cells, single concentration, counter-screen for HIF-2a inhibitor project, confirmation | shares compounds with HIF-2a block | MiaPaCa-2 HIF-1a luciferase reporter, desferoxamine, overnight | inhibition, % at 18.8 µM | actives 72% (n = 1,800);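 active = mean inhibition of the reporter signal across four replicates at the single tested dose of 50% or more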
# * hit, by the source's call; . = no result given. Shown are actives, neighbours in structure and some others; about 2.2% of the full set was active somewhere.
SMILES,PPC-1+TRAIL kill,CF NFkB inh,HIF-2a block,TRAIL sens C8,iPSC survival up,KKLEB cytotox,HIF-2a inh conf,HIF-1a cs,others
C=C(C(=O)c1ccccc1)C(C(=C)C(=O)c1ccccc1)c1ccc(OC)cc1,13,36,61*,-19,-1,-19,59*,103*,Mdm2-MdmX confirm=103*
O=C(/C(=C(\O)c1ccccc1)c1nc2ccccc2[nH]1)c1ccccc1,15,-8,-17,9,0,4,.,.,
COc1cccc(NC(=O)CSc2nc3scc(C)c3c(=O)[nH]2)c1,.,-22,-12,-20,0,-9,.,.,
c1cc(N2CCOCC2)ccc1-c1ccc2nncn2c1,.,-6,38*,-2,3,-2,17,-14,
O=C(NCC1CCCO1)c1c(O)c2cccc3c2n(c1=O)CC3 (configuration not stated),12,-3,-50,-2,12,-4,.,.,Mdm2-MdmX confirm=71*
CN(C)S(=O)(=O)c1cccc(C(=O)OCC(=O)c2c(N)n(C)c(=O)n(C)c2=O)c1,26,-4,41*,-1,0,2,-10,-8,
C=CS(=O)(=O)N(Cc1ccc(Cl)c(Cl)c1)C[C@@H](O)CO,.,37,1,-1,-1,-7,.,.,Mdm2-MdmX confirm=94*
O=C(O)c1ccc(Nc2nc3c(s2)CCCC3)cc1,16,-1,46*,30,-2,-1,64*,52*,
Cc1cccc(N/C=C/c2onc(C)c2[N+](=O)[O-])c1,40,-6,-225,1,7,7,.,.,
CCSc1nc2ccccc2n1C(=O)/C=C/c1ccc(OC)c(OC)c1,-13,84*,78*,-8,-2,-2,6,101*,Mdm2-MdmX confirm=102*
COc1ccccc1N1C(=O)C=C(Sc2nc(C)cc(C)n2)C1=O,23,-5,58*,-1,0,6,63*,-13,
COc1ccc(-c2ccccc2)cc1NC(=O)[C@@H]1O[C@H](CO)[C@@H](O)[C@H]1O,.,18,-2,-9,0,1,.,.,
CC(=O)Nc1ccc(NC(=O)COC(=O)Cn2cnc3ccccc32)cc1,.,-20,2,-1,3,-6,.,.,
COc1ccc(NC(=O)COC(=O)CCc2ccc(S(=O)(=O)N3CCOCC3)cc2)cc1OC,.,-13,-20,6,0,1,.,.,
COc1ccc(OCc2nc(N)nc(Nc3ccccc3OC)n2)cc1,15,-2,-18,28,-2,-5,.,.,
COc1ccc(-c2oc3ncn(CCN4CCOCC4)c(=N)c3c2-c2ccc(OC)cc2)cc1,1,14,45*,7,-2,-24,12,86*,
CN(N=Cc1ccc([N+](=O)[O-])cc1)c1ccccn1,.,0,-291,-7,-1,6,.,.,
CCOc1cc(/C=N/NC(N)=O)cc(Br)c1OCC(=O)Nc1ccccc1C,4,-10,40*,5,1,-13,15,66*,
COc1ccc(-c2cc(C)nc3c(-c4ccccc4)cnn23)cc1,28,-6,-174,32,-1,-12,.,.,
Cc1cc(C)n(-c2ncc(C#N)cn2)n1,36,1,49*,-5,-1,14,4,-3,
CC(C)c1ccc(N2C(=O)CC(Sc3ncccn3)C2=O)cc1 (configuration not stated),.,-21,19,9,0,4,.,.,
O=C(NC12CC3CC(CC(C3)C1)C2)c1ccc([N+](=O)[O-])o1,.,94*,65*,7,-1,-78*,11,96*,
COc1ccccc1-c1cc2nc(C)c(CCC(=O)NCc3ccco3)c(C)n2n1,4,12,49*,9,0,5,55*,41,
Cc1cc(C)c(NC(=O)CSc2nc3ccc(NC(=O)CSc4nnnn4Cc4ccccc4)cc3s2)c(C)c1,.,-35,-38,1,0,-8,.,.,
CCCCN(C(=O)C1=CC=CN2CCS(=O)(=O)N=C12)c1ccccc1,.,6,1,-6,0,-2,.,.,
SMILES,PPC-1+TRAIL kill,CF NFkB inh,HIF-2a block,TRAIL sens C8,iPSC survival up,KKLEB cytotox,HIF-2a inh conf,HIF-1a cs,others
CCCCCCCCCCOC(=O)Cn1c(COc2ccc(Cl)cc2)[n+](C)c2ccccc21,.,12,19,33,1,1,.,.,Mdm2-MdmX confirm=103*
COc1ccccc1OC(C)C(=O)Nc1ccc(S(=O)(=O)N2CCN(C)CC2)cc1 (configuration not stated),.,17,19,1,0,-14,.,.,
COc1ccc(C2c3ccc(O)cc3Oc3ncn(Cc4ccccc4)c(=N)c32)cc1OC (configuration not stated),15,8,58*,18,0,0,9,51*,
Cc1cc(C)nc(Nc2cccc(Cl)c2)n1,.,9,-50,7,0,-10,.,.,
Cc1cc(=O)n2[nH]c(SCc3c(F)cccc3Cl)nc2n1,.,7,5,3,0,16,.,.,
Oc1ccc(Nc2nc(N3CCCC3)c3ccccc3n2)cc1,36,-65,46*,25,-1,-4,35,104*,
COc1ccc(C)cc1S(=O)(=O)NC(C)c1cnn(-c2ccccn2)c1C (configuration not stated),.,-2,-4,-35,0,-5,.,.,
